USP30 block: inhibitors of human USP30 deubiquitinase; Ubiquitin carboxyl-terminal hydrolase 30 (Homo sapiens), Q70CQ3; purified USP30, Ub-rhodamine cleavage fluorescence; inhibition, % at 25 µM; actives 5.3% (n = 47,000); AID 1645860, 2021
USP28 inh: inhibitors of human USP28 deubiquitinase. actives 3% (n = 47,000). AID 1645857, 2021. inhibition, % at 25 µM. purified USP28, Ub-rhodamine cleavage fluorescence, 30 min. Ubiquitin carboxyl-terminal hydrolase 28 (Homo sapiens), Q96RU2
Target sequence (Q96RU2 whole entry, looked up): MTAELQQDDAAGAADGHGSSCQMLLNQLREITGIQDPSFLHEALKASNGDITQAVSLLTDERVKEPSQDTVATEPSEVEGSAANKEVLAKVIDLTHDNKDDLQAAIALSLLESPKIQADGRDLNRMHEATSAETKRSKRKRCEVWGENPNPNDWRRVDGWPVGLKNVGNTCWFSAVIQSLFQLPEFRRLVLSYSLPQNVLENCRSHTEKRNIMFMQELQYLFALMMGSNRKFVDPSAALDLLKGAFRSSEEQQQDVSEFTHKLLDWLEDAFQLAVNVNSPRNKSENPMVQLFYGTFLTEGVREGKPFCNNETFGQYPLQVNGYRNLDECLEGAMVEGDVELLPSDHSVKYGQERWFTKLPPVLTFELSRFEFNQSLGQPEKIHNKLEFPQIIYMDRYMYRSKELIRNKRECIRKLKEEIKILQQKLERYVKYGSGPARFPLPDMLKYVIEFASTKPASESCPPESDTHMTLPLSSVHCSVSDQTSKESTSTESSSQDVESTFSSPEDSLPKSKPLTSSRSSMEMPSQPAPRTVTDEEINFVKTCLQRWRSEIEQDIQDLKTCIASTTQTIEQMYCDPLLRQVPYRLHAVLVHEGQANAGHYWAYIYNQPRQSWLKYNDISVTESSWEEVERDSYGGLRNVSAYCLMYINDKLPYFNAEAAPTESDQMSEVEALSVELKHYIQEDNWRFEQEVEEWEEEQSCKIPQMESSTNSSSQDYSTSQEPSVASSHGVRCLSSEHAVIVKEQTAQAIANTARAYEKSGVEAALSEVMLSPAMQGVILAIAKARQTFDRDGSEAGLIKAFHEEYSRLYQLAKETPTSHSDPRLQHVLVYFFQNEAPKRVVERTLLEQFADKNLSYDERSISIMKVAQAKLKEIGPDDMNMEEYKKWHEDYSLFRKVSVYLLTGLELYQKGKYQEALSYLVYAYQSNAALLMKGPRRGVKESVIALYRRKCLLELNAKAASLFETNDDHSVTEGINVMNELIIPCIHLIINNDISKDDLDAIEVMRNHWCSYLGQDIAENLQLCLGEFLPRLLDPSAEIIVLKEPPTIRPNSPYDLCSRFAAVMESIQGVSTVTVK
OTUD3 block: inhibitors of human OTUD3 deubiquitinase. inhibition, % at 25 µM. purified OTUD3, Ub-rhodamine fluorescence, 2 h. actives 0.7% (n = 47,000)
USP17 inh: inhibitors of human USP17 deubiquitinase. Ubiquitin carboxyl-terminal hydrolase 17-like protein 5 (Homo sapiens), A8MUK1. purified USP17, Ub-rhodamine cleavage fluorescence, 3 h. inhibition, % at 50 µM. actives 6.5% (n = 47,000). AID 1645855, 2021
Each line names hits and unclear results; the compound was inactive in the other large screens. The list is not random: actives were taken first. Their share in the collection is about 12%. No stated cut-off is given here; in the data, active means inhibition above about 30%; inactive means the rest.

CCn1c(SCc2nc(-c3ccccc3)no2)nnc1-c1ccc2c(c1)OCCO2	none
O=C(COc1ccc(F)cc1)Oc1ccc(-n2cnnn2)cc1	USP30 block 30
Cc1cc2c3c([nH]c2cc1S(=O)(=O)NCc1ccc2c(c1)OCO2)CCCC3=O	USP28 inh 30.9
Cc1cc(N2CCOCC2)nc2ccc(NC(=O)CCC(=O)NCc3ccc4c(c3)OCO4)cc12	none
Cn1c(=O)c(C(=O)Nc2ccc(Br)cc2)nc2ccccc21	USP30 block 34
Cc1nc(-c2noc3ccc(C(=O)Nc4cccnc4)cc23)cs1	USP30 block 72
Cc1ccc(S(=O)(=O)Nc2ccccc2C(=O)Nc2nc3ccc(Br)cc3s2)cc1	USP30 block 75, USP28 inh 77, OTUD3 block 84, USP17 inh 97
CCc1ccc2nc(NC(=O)c3ccc(=O)[nH]c3)sc2c1	USP17 inh 33.3
Cc1cc2ccccc2n1CCNS(=O)(=O)c1ccc([N+](=O)[O-])cc1	none
COc1cc(NC(=O)CSc2nc3ncccc3o2)ccc1Cl	USP17 inh 47
CCOc1ccc(-n2cc(C(=O)Nc3cnc4ccccc4c3)nn2)cc1	USP17 inh 43.2
COc1ccc(C)cc1S(=O)(=O)N1CCOC(c2ccccc2)C1 (stereo not drawn)	none
O=C(COC(=O)c1ccc2c(c1)OCO2)Nc1ccc2[nH]c(=O)[nH]c2c1	USP17 inh 42.4
CCOC(=O)N1CCC(NC(=O)CCn2c(=S)oc3ccccc32)CC1	USP30 block 34
COc1cccc(C(=O)N2C[C@H]3NC(=O)c4ccccc4C(=O)[C@@]3(C)C2)c1	none
CCCNC(=O)c1ccn(-c2ccc3ccc(-c4cnn(C)c4)cn23)n1	none
Cc1ccc(-c2c(C(=O)NCc3ccccc3F)oc(=O)c3ccccc23)cc1	none
Cc1cccc(OCC(=O)Oc2ccc(-n3cnnn3)cc2)c1C	none
Cc1cc(F)ccc1NS(=O)(=O)c1ccc2c(c1)NC(=O)CCS2	none (no result: USP30 block, USP28 inh)
Cc1ccccc1OCC(=O)Nc1ccc(Cl)c(S(=O)(=O)N2CCOCC2)c1	none
COCCCN1CCS(=O)(=O)c2c(Cl)c(F)nc(Oc3ccccc3)c21	USP17 inh 41
O=C1CCSc2ccc(Cl)cc2N1Cc1ccc(Cl)cc1	USP28 inh 42
COc1cc([N+](=O)[O-])ccc1NC(=O)COC(=O)Cc1c[nH]c2ccccc12	none
CN1CCC(N(C(=O)CCc2ccc3c(c2)CCO3)C2CC2)CC1	none
Cc1cc(-c2ccc(S(=O)(=O)NCCc3ccccc3)s2)on1	USP30 block 35.3
CC(=O)c1ccc(N2CCN(C(=O)c3ccc(-c4noc(C)n4)cc3)CC2)cc1	none
Cn1ccc2ccn(Cc3ccccc3)c(=O)c21	none
COc1ccc(Nc2nc(NCc3ccccc3)c3nccnc3n2)cc1	USP28 inh 36.9
Cc1ccc(CNC(=O)Cn2c(=O)c3sccc3n(CC(=O)Nc3ccc4c(c3)OCCO4)c2=O)cc1	USP17 inh 60 (no result: USP30 block, USP28 inh)
c1ccc(-c2cc(-c3csc(-c4ccc5c(c4)OCCO5)n3)on2)cc1	USP30 block 35, OTUD3 block 40, USP17 inh 51
COc1ccc(C2=C(NCCc3ccc(S(N)(=O)=O)cc3)c3ccccc3C2=O)cc1	USP30 block 49, USP28 inh 31
C#CCNC(=O)CC[C@H]1CNC(=O)[C@@H]2[C@@H](CCN2CC2CC2)N1C	none
CC(C)N1CCn2c(nc3cc(NC(=O)c4cccnc4)ccc32)C1	USP17 inh 34
COCCCNC(=O)Cn1c(=O)n(Cc2ccc(C(=O)NCCc3ccc(OC)c(OC)c3)cc2)c(=O)c2ccccc21	none
CC(c1cc2ccccc2o1)N(C)c1ncnc2sccc12 (stereo not drawn)	USP28 inh 34.7
Cc1ccc(S(=O)(=O)N(C)Cc2cc3cc(C)ccc3[nH]c2=O)cc1	USP17 inh 57 (no result: USP30 block, USP28 inh)
COc1ccc(/C=C/C(=O)Nc2nc3n(n2)C(c2ccccc2)CC(=O)N3)cc1 (stereo not drawn)	USP30 block 30.9
O=C(COc1nc2ccccc2nc1N1CCOCC1)Nc1cccc(S(=O)(=O)N2CCCCC2)c1	OTUD3 block 47.5
O=C(c1nnn(-c2ccc(Cl)cc2)c1-c1cccnc1)N1CCc2ccccc2C1	none (no result: USP17 inh)
O=c1cc(-c2cncc(Br)c2)nc(-c2ccccc2)[nH]1	USP30 block 30 (no result: USP17 inh)
CCc1cc2c3c([nH]c2cc1S(=O)(=O)NCc1cccc(OC)c1)CCCC3=O	none
NS(=O)(=O)c1cccc(NC(=O)c2cncn2-c2ccccc2)c1	none
Cc1nc(C)n(CC2CN(Cc3ncc(C(C)(C)C)o3)CCO2)n1 (stereo not drawn)	none
O=C(O)C(=O)Nc1cc(Cl)cc(Cl)c1	none
CC(=O)c1cccc(NC(=O)CCc2cccc3[nH]ccc23)c1	none
Cc1nnc2ccc(CN3CCc4onc(Nc5cccc(F)c5)c4C3)cn12	none
Cc1cccc(N2CCN(C(=O)CN3Cc4ccccc4C3=O)CC2)c1C	none
CCc1nc(C2CCCN2CC(=O)N(C)C2(C#N)CCCCC2)no1 (stereo not drawn)	none
COc1ccc(S(=O)(=O)N2CCC3(CC2)OC(=O)Nc2ccccc23)cc1	USP17 inh 63.6
CC1NC(=O)C(CC(N)=O)NC(=O)C(C(C)O)NC(=O)C(C(C)C)NC(=O)C(C(C)C)NC(=O)C(NC(=O)CC(O)CCCCCCCCCCCCN=C(N)N)C(C)OC1=O (stereo not drawn)	USP30 block 89.7, USP28 inh 84.2, OTUD3 block 83.3, USP17 inh 70.1
COc1ccc(-c2ccc(NS(=O)(=O)c3ccc(F)cc3)cc2)nn1	none
O=C(NCc1ccncc1)C1CCCN(c2ncnc3nc[nH]c23)C1 (stereo not drawn)	none
CC(C)CN1CCc2nc3cc(C(C)(C)C)[nH]n3c(=O)c2C1	none
CC1Cc2cc(S(=O)(=O)NCCN3CCCCCC3)ccc2N1C(=O)C1CC1 (stereo not drawn)	USP28 inh 39
O=C(Cn1c(=O)n(Cc2ccc(F)cc2)c(=O)c2sccc21)Nc1cccc(Cl)c1	USP17 inh 65.0
Cn1c(=O)sc2cc(NC(=O)c3ccc(Br)cc3)ccc21	USP17 inh 59
O=C1CC(c2ccco2)Cc2[nH]c(=O)c(C(=O)Nc3ccc(Cl)cc3)cc21 (stereo not drawn)	USP28 inh 34.7, USP17 inh 59.5
COCC(=O)N1CCC(n2c(C3CC3)nc3sc(C)c(C)c3c2=O)CC1	none
Cc1ccccc1-c1nc(SCC(=O)N2CCCC2)c2c(=O)n(C)c(=O)n(C)c2n1	USP30 block 43
CC(Sc1nc2nn(-c3ccccc3)c(=O)c-2c2n1CCCCC2)C(=O)Nc1ccc(C#N)cc1 (stereo not drawn)	USP30 block 33.1
COc1ccc(NC(=O)CN2C(=O)c3ccccc3C2c2cn(C)c3ccccc23)c(OC)c1 (stereo not drawn)	none
Cc1nnc(-c2coc(S(=O)(=O)N3CCN(c4ccccc4C)CC3)c2)o1	none
COc1ccc(OC)c(CC(=O)NC2CC3(CCOCC3)Oc3ccccc32)c1 (stereo not drawn)	USP30 block 43.7

High-throughput results (PubChem)
